# Data taken from PubChem BioAssay AID686940 (The Scripps Research Institute Molecular Screening Center, 2013).
# The campaign covered roughly 370,000 compounds. About 2,600 (0.7%) were called active.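 Rule for the calls: active = inhibition above a per-plate cutoff, mean inhibition of test wells between control levels plus 3 SD (cut at about 38% in these data); inactive = the rest.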 Shown is part of a subset that was picked to be rich in actives.
# Molecular target: COUP transcription factor 2 (Homo sapiens) (UniProt P24468)
# Assay: COUP-TFII reporter suppression in human cells – cell-based, luciferase reporter, HEK293T, luminescence, primary screen (AID 686940);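 note: cells cotransfected with COUP-TFII expression vector driving the NGFI-A reporter; 0% = median of COUP-TF2 test wells and 100% = reporter-only cells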
# Conditions: HEK293T NGFI-A luciferase reporter, at 8.6 µM, hits give high values
# Chain of COUP transcription factor 2 (Homo sapiens) (P24468 whole entry, looked up): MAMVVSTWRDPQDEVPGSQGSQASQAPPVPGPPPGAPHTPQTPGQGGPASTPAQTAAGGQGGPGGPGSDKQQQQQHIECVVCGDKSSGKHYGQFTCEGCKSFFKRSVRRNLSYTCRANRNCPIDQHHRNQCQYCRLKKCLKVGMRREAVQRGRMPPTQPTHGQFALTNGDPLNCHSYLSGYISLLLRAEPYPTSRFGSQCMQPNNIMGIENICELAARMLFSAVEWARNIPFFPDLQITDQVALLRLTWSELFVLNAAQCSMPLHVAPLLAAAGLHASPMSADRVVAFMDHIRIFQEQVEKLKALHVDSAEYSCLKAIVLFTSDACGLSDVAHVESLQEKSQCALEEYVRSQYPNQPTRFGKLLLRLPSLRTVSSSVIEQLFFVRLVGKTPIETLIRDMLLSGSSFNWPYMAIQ
row,Structure (SMILES),inhibition
1,Cn1c(CN2CCOCC2)nc2cc(NC(=O)c3ccc(Cl)cc3)ccc21,49.9% (active)
2,Nc1[nH]c(/C=C2/CCCCC2n2[nH]c(=O)n(-c3ccccc3)c2=O)c(Cc2ccccc2)[n+]1Cc1ccccc1 (centres undefined),10.8% (inactive)
3,Cc1ccc(NC(=O)Cc2cccc(F)c2)c(S(=O)(=O)N2CCOCC2)c1,-8.19% (inactive)
4,COc1ccc(Cn2cc(COC(=O)N(C)Cc3ccccc3)nn2)cc1,3.65% (inactive)
5,OCCCNc1nccc(-c2cc(Nc3cccc(Cl)c3)ncn2)n1,44.6% (active)
6,COc1ccc(NC(=O)C2(C)Cc3c(-c4cccc(NC(C)=O)c4)ccnc3O2)cc1OC (centres undefined),-4.02% (inactive)
7,Cc1cc(C(=O)COC(=O)C2CC2)c(C)n1-c1ccc(F)cc1,56.4% (active)
8,CC(=O)c1cc(-c2ccc3ccccc3c2)c(=O)n2c1CCC2,16.2% (inactive)
9,CCn1c(=O)c(=O)[nH]c2c(=O)oc3ccc(S(=O)(=O)Nc4ccc(OC)cc4)cc3c21,4.47% (inactive)
10,O=C(NCc1ccco1)C1CCCN(S(=O)(=O)c2ccc(Cl)s2)C1 (centres undefined),-2.82% (inactive)
11,Cc1cc(OCc2ccc(C(=O)Nc3ccc(C(=O)O)cc3)o2)ccc1Cl,10.7% (inactive)
12,CCOC(=O)N1CCN(C(=O)C[C@H]2C[C@@]3(C(=O)OC)C(=C[C@H](C(C)(C)C)O[C@@H]3C)N(Cc3ccc(Cl)cc3Cl)C2=O)CC1,-1.12% (inactive)
13,COc1cccc(/C=C2\CC3(OC(C)=O)CCCN2C3)c1 (centres undefined),-14.3% (inactive)
14,COc1cc(/C=C/C(=O)n2cnc3ccccc32)cc(OC)c1OC,47.1% (active)
15,C=C(C)C1CC23C(=O)C4(C(=O)c5ccccc5)C[C@@]5(C)CCC(CC2C1(C)C)(C4=O)C35OC (some centres undefined),-4.41% (inactive)
16,Cc1ccc(C)c(N2CCN(C(=O)CCCCCn3c(=S)[nH]c4ccc(N5CCOCC5)cc4c3=O)CC2)c1,44.7% (active)
17,OC[C@@H]1CN(C2CCCC2)C[C@H](n2cnc3c(NC4CCC4)ncnc32)O1,-25.3% (inactive)
18,CC(c1c[nH]c2ccccc12)c1c(-c2ccccc2)n(C)c2ccccc12 (centres undefined),0.69% (inactive)
19,Cc1ccc(Cn2cc(CN3[C@@H](CC(C)C)COc4ccc(Cl)cc4S3(=O)=O)nn2)cc1,-4.67% (inactive)
20,COc1ccc(C(=O)OCCN(C)C2CN(Cc3cn(Cc4cccc(C)c4)nn3)S(=O)(=O)C2)cc1OC (centres undefined),-14.5% (inactive)
21,Cc1nc(CNS(=O)(=O)c2cc([N+](=O)[O-])ccc2C)cs1,-13.5% (inactive)
22,C[C@@H]1C[C@@H]2O[C@H]2/C=C\C=C\C(=O)Cc2c(Cl)c(O)cc(O)c2C(=O)O1,61.7% (active)
23,CC(C)(C)NC(=O)C(c1cccnc1)N(C(=O)c1cnco1)c1ccc(C(C)(C)C)cc1 (centres undefined),36.4% (inactive)

row,Structure (SMILES),inhibition
1,COCC1CCCCN1C(=O)c1cc(COc2ccc(C)c(C)c2)on1 (centres undefined),-30% (inactive)
2,CCCOC1CCCN(C(=O)c2cc(COc3cncc(Cl)c3)on2)C1 (centres undefined),-19.1% (inactive)
3,O=C(OC12CC3CC(CC(C3)C1)C2)c1ccc(NCc2cc(O)ccc2O)cc1,82.7% (active)
4,OC[C@@H]1CN(Cc2cccs2)C[C@H](n2cnc3c(Nc4ccccc4)ncnc32)O1,10.6% (inactive)
5,CC(C)CNc1cccc2c1S(=O)(=O)N(Cc1cn(Cc3ccccc3C(F)(F)F)nn1)Cc1ccccc1O2,3.92% (inactive)
6,COc1ccnc(NC(=S)N2CCN(c3ncc(C(F)(F)F)cc3Cl)CC2)c1,-6.96% (inactive)
7,COc1ccccc1CNCc1cccs1,9.93% (inactive)
8,CC(C)(C)c1ccc(Oc2ccc(N)cc2)cc1,100% (active)
9,O=C(C1CCN(S(=O)(=O)c2ccccc2)CC1)N1CCN(C2CCCCC2)CC1,-29.2% (inactive)
10,CCN(CC)S(=O)(=O)c1ccc(N(C)Cc2ccc(C(F)(F)F)cc2)nc1,41.6% (active)
11,Cc1nc(C(=O)NCc2ccccc2)sc1C1(C)CC(c2cccnc2)=NO1 (centres undefined),37.6% (active)
12,C=CCN(C)CC#Cc1ccccc1,17.2% (inactive)
13,CC(C)(CNC(=O)c1ccc(Cl)c(S(=O)(=O)N2CCc3ccccc3C2)c1)N1CCOCC1,65% (active)
14,CCOC(=O)c1ccc(NC(=O)CCn2c(=O)oc3ccccc32)cc1,6.76% (inactive)
15,CCOc1ccc(Oc2c(Cl)cnn(-c3ccc(C)cc3)c2=O)cc1,7.75% (inactive)
16,O=C(c1ccco1)N(Cc1nc2ccccc2c(=O)[nH]1)C1CCCC1,-0.35% (inactive)
17,C[C@@H]1COc2cccc(N3CCCC3)c2S(=O)(=O)N1C,-14.7% (inactive)
18,COC(=O)C1CN(CC(C)C)CCS(=O)(=O)N1Cc1ccc(C)cc1 (centres undefined),0.94% (inactive)
19,Cc1cc(C)n2ncc(C(=O)Nc3ccc4c(c3)OCCO4)c2n1,-31.2% (inactive)
20,COc1ccc(CC(=O)Nc2nc(-c3ccc(F)c(F)c3)cs2)cc1OC,64.1% (active)
21,COC(=O)C1CN(Cc2cn(Cc3ccc(F)cc3)nn2)CCS(=O)(=O)N1Cc1ccc(Cl)cc1 (centres undefined),7.03% (inactive)
22,O=C(Nc1ccc(CSc2ccccc2)cc1)c1ccc(CN2CCOCC2)cc1,68.5% (active)
23,S=c1c2[nH]cnc2ncn1CCSc1ncnc2nc[nH]c12,3.01% (inactive)

row,Structure (SMILES),inhibition
1,CC(C)(C)c1cc(C(=O)NN)n(Cc2ccc(Cl)cc2Cl)n1,12.5% (inactive)
2,COc1ccccc1CNC(=O)CCn1c(=O)sc2ccccc21,4.05% (inactive)
3,Cc1sc2nc(SCC(=O)c3ccc(O)c(O)c3)n(Cc3ccco3)c(=O)c2c1C,7.6% (inactive)
4,CCOC(=O)[C@]12CCCC=C1N(Cc1ccc(OC)cc1)C(=O)[C@@H]2CC(=O)NCc1cccs1,6.16% (inactive)
5,c1coc(CNc2ncnc3ccccc23)c1,53.6% (active)
6,O=C(c1cncc(Br)c1)N1CCN(c2ccc([N+](=O)[O-])cc2)CC1,9.04% (inactive)
7,Cc1ccc(NC(=O)c2ccc(CSc3ncnc4nc[nH]c34)cc2)c(C)c1,-6.98% (inactive)
8,COc1cc(C(=O)NCc2nnc(SCC(=O)Nc3nc4ccc(C)cc4s3)o2)cc(OC)c1OC,-8.42% (inactive)
9,Cn1c(=O)c2c(nc(NCc3ccccc3)n2CC(N)=O)n(C)c1=O,4.42% (inactive)
10,COc1ccc(CSc2nnc(SCC(=O)Nc3ccccc3C(F)(F)F)s2)cc1,-6.32% (inactive)
11,CC(C)(C)c1ccc(C(=O)Nc2cc(Cl)c(Br)cc2C(=O)O)cc1,7.25% (inactive)
12,COc1ccc(NS(=O)(=O)c2cc(NC(=O)c3ccc(S(=O)(=O)N(C)C)cc3)ccc2N2CCOCC2)cc1,9.06% (inactive)
13,Cc1ccc(Nc2nc(CSc3nnc(-c4ccncc4)n3-c3ccccc3C)cs2)cc1,39.8% (active)
14,COc1cc(C(=O)Nc2cc(C(F)(F)F)ccc2N2CCOCC2)ccc1O,-16.6% (inactive)
15,CN(C(=O)c1cccc(NC(=O)Cc2ccc([N+](=O)[O-])cc2)c1)C1CCC1,33.2% (inactive)
16,Cc1csc(NC(=O)CN2CCCCCC2)n1,4.1% (inactive)
17,CC(=O)N1CCCN(C2=Nc3ccccc3Sc3ccccc32)CC1,-4.52% (inactive)
18,Clc1ncn(CCOc2ccccc2)c1Cl,6.16% (inactive)
19,CN1CCN(c2ccc(NC(=O)c3ccc4c(c3)OCCO4)cc2Cl)CC1,-69.1% (inactive)
20,CCC(=O)c1c(CC)c2n3c1=CC[C@H]3CC(Br)C=2 (some centres undefined),6.74% (inactive)
21,CCC(=O)Nc1ccc(C(=O)CSc2nnc(CNc3ccc(Cl)cc3)o2)cc1OC,42.1% (active)
22,COCCn1c(SCC(=O)Nc2nc(C)cs2)nnc1C(C)C,-1.64% (inactive)
23,Cc1ccc2nc(-c3ccccc3)c(CC3CCCCC3)n2c1,-52.4% (inactive)

row,Structure (SMILES),inhibition
1,COC(=O)[C@]12C[C@H](CC(=O)NCc3ccccc3)C(=O)N(CCC3=CCCCC3)C1=C[C@H](C(C)C)O[C@@H]2C1CC1,2.64% (inactive)
2,COc1cccc2c1C(=O)c1c(O)c3c(c(O)c1C2=O)CC(O)(C(C)=NNC(=O)c1ccc(Cl)c(Cl)c1)CC3OC1CC(N)C(O)C(C)O1 (centres undefined),52.1% (active)
3,N#Cc1ccccc1OC[C@@H](O)CN1CCC(C(O)(c2ccccc2)c2ccccc2)CC1,-5.47% (inactive)
4,Cc1cc(C(=O)NC2CCCc3c2cnn3-c2cccc(C)c2C)c(C)o1 (centres undefined),44.6% (active)
5,COc1cccc(Cn2cc(COC(=O)Nc3ccc(F)cc3)nn2)c1,-23.7% (inactive)
6,O=C(CSc1nc2ccccc2s1)N=Nc1c(O)[nH]c2ccccc12,8.58% (inactive)
7,C=CCN1C(=O)[C@@H](CC(=O)N2CCN(C(=O)OCC)CC2)[C@]2(C(=O)OCC)CCCCC/C=C/12,3.11% (inactive)
8,C[C@H](C(=O)N(C)c1ccccc1)[C@@H](O)c1ccc(Cl)cc1,-16.9% (inactive)
9,COC(=O)c1cc(S(=O)(=O)N2CCN(c3ccccc3C)CC2)cn1C,10.7% (inactive)
10,Cc1cc(C(=O)COc2ccccc2Cl)c(C)n1C1CC1,-24.6% (inactive)
11,CCN(CC)C(=O)CC[C@H]1CC[C@]2(CCCN(Cc3ccc(Cl)cc3)C2)O1,-15.6% (inactive)
12,CC(C)C(C#CC1CC1)N(Cc1ccc2c(c1)OCO2)C(N)=NC(=O)/C=C/c1cccc(C(F)(F)F)c1 (centres undefined),-0.2% (inactive)
13,O=C1CC[C@@H](COc2ccc3[nH]cc(-c4ccccc4)c3c2-c2ccccc2)N1,-9.36% (inactive)
14,COc1ccc(S(=O)(=O)N2CCCCC2)cc1NC(=O)C1CC(=O)N(c2ccc3c(c2)OCCO3)C1 (centres undefined),0.74% (inactive)
15,CN(C)[C@H]1CCN(c2cccc3c2S(=O)(=O)N2CC[C@H](C2)O3)C1,-16.6% (inactive)
16,O=C(NCCCc1ccccc1)[C@H](Cc1ccccc1)NC1(C(=O)NCCc2c[nH]c3ccccc23)CCC1,7.14% (inactive)
17,COc1cc(/C=C/C(=O)N2CCc3ccccc3C2)cc(OC)c1OC,-52.5% (inactive)
18,CCOC(=O)C1=C(CC)Nc2ccccc2N=C1N,-4.65% (inactive)
19,COC(=O)[C@]12C[C@H](CC(=O)NCCCN3CCCC3=O)C(=O)N(CCc3ccc(OC)c(OC)c3)C1=C[C@H](COCc1ccccc1)O[C@@H]2C,-3.72% (inactive)
20,CN1C(=O)c2cc(NS(C)(=O)=O)ccc2OC[C@@H]2O[C@@H](CC(=O)NCc3ccc(-c4ccccc4)cc3)CC[C@H]21,-21.8% (inactive)
